Inconclusive results are not listed. The source made the active and inactive calls. The calls were made as follows: active = hit-call score of the fitted dose curve at least 0.9, where 1 is the maximum; inconclusive = response in the unintended direction; inactive = score below 0.9.
read-out: sulfotransferase (SULT2A), SULT2A1 (gene 6822); assay: CLD_SULT2A_6hr: CellzDirect (CLD) Gene Expression Assay for sulfotransferase (SULT2A) at 6 hours (AID 2283669);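 also: hits raise transcript level above the DMSO vehicle baseline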
Method: CLD_6hr is a cell-based, multiplexed-readout assay that uses hepatocyte, a human liver primary cell, with measurements taken at 6 hours after chemical dosing in a 96-well plate.CLD_SULT2A_6hr is one of 16 assay component(s) measured or calculated from the CLD_6hr assay. It is designed to make measurements of mRNA induction, a form of inducible reporter, as detected with chemiluminescence signals by Quantitative Nuclease Protection Assay (qNPA) technology.Data from the assay component CLD_SULT2A_6hr was analyzed at the endpoint, CLD_SULT2A_6hr, in the positive analysis fitting direction relative to DMSO as the negative control and baseline of activity. Using a type of inducible reporter, gain-of-signal activity can be used to understand changes in the reporter gene as they relate to the gene SULT2A1. Furthermore, this assay endpoint can be referred to as a primary readout. To generalize the intended target to other relatable targets, this assay endpoint is annotated to the transferase intended target family, where subfamily is sulfotransferase.
Human hepatocyte cultures were treated daily for two consecutive days with fresh dosing solutions containing appropriate concentrations of the 320 ToxCast chemicals (chemical identities were blinded to CellzDirect and other ToxCast collaborators), vehicle control (0.2% DMSO), and positive control inducers as summarized in Table 1. Due to the large number of treatment groups and chemicals examined, the ToxCast chemicals were divided into two groups (spanning two independent cultures of hepatocytes from separate donor preparations (Hu778: ToxCast plates 1 and 2; Hu776: ToxCast plates 3 and 4). Each preparation of human hepatocyte cultures was treated with respective vehicle control, medium only control, set of six positive controls/reference chemicals for the five hepatic receptor pathways, and a subset of eight of the ToxCast chemicals (indoxacarb, pyrithiobac-sodium, norflurazon, cyhalofop-butyl, methomyl, thiram, acetochlor, and propiconazole). These replicate data, coupled with internal replicates designed within the blinded ToxCast chemical library, provided additional data to evaluate interindividual differences between hepatocyte preparations and their potential impact on chemical profiles.Cell morphology and integrity were evaluated using phase-contrast microscopy as an indicator of hepatocyte cell health (Tyson & Green, 1987). Cultures for each treatment group (i.e., media, vehicle [0.2% DMSO], positive control inducers [multiple concentrations], and the ToxCast chemicals [multiple concentrations]) were observed and cell morphology was assessed relative to vehicle control cultures at each harvest time point (0, 6, 24, or 48 h). […] Images were evaluated at the conclusion of the study to assess changes in cell integrity and account for the effects of chemical exposure on uncharacteristic changes in concentration-dependent gene expression profiles. The results from these determinations of apparent cytotoxicity were annotated (yes/no) alongside the corresponding qNPA data for reference.At the conclusion of each treatment period, hepatocyte cultures (96-well) were washed with 1 volume of HBSS, lysed by addition of 25 ul ArrayPlate lysis buffer (HTG, Tucson, AZ), and 70 ul/well of Denaturation Oil, denatured by incubation at 95C for 10 min, and frozen at approximately -70C until analysis by nuclease protection assay (qNPA) (Roberts et al., 2007). For qNPA analysis, cell lysates were thawed at 50C for approximately 30 min, qNPA probes were added, and samples were incubated at 95C for 10 min to begin the detection process by denaturing the target RNA, dissociating the duplexes and secondary structure hybridization. At the conclusion of the hybridization period, S1 nuclease reagent was added to each sample to digest all nonprotected nucleotides at 50C for 60-90 min. […]

Structure (SMILES)	outcome	AC50
Cn1c(-c2ccccc2)cc(-c2ccccc2)[n+]1C	inactive	–
CN=C=S	inactive	–
COc1cc(Cl)c(OC)cc1Cl	inactive	–
CC1(C)C(C=C(Cl)Cl)C1C(=O)OC(C#N)c1cccc(Oc2ccccc2)c1 (stereo not given)	inactive	–
CC1(C)C(C(=O)OC(C#N)c2cccc(Oc3ccccc3)c2)C1(C)C (stereo not given)	inactive	–
CCOc1nc(F)cc2nc(S(=O)(=O)Nc3c(Cl)cccc3Cl)nn12	inactive	–
COC(=O)c1c(C(F)F)nc(C(F)(F)F)c(C2=NCCS2)c1CC(C)C	inactive	–
CC(C)NC(=O)N1CC(=O)N(c2cc(Cl)cc(Cl)c2)C1=O	inactive	–
CCCCOCN(C(=O)CCl)c1c(CC)cccc1CC	–	4.32 µM (active)
C=C(C)CN(CC)c1c([N+](=O)[O-])cc(C(F)(F)F)cc1[N+](=O)[O-]	inactive	–
COC(=O)NC(=S)Nc1ccccc1NC(=S)NC(=O)OC	inactive	–
CC1(C)CON(Cc2ccccc2Cl)C1=O	inactive	–
COc1cc(OC)nc(NC(=O)NS(=O)(=O)c2ncccc2OCC(F)(F)F)n1	inactive	–
COCC(=O)N(c1c(C)cccc1C)C(C)C(=O)OC (stereo not given)	inactive	–
CO/N=C(/C1=NOCCO1)c1ccccc1Oc1ncnc(Oc2ccccc2Cl)c1F	inactive	–
C=CCOC(=O)C(C)(C)OC(=O)c1cc(-n2c(=O)cc(C(F)(F)F)n(C)c2=O)ccc1Cl	inactive	–
Nc1cnn(-c2ccccc2)c(=O)c1Cl	inactive	–
COP(=O)(OC)O/C(C)=C/C(=O)N(C)C	inactive	–
CSC(=O)c1c(C(F)F)nc(C(F)(F)F)c(C(=O)SC)c1CC(C)C	inactive	–
CCOc1cc(C(C)(C)C)ccc1C1COC(c2c(F)cccc2F)=N1 (stereo not given)	inactive	–

Structure (SMILES)	outcome	AC50
OC(c1ccc(Cl)cc1)(c1ccc(Cl)cc1)C(Cl)(Cl)Cl	inactive	–
COC(=O)NS(=O)(=O)c1ccc(N)cc1	inactive	–
Cc1nc(N(C)C)nc(OC(=O)N(C)C)c1C	inactive	–
N#Cc1c(Cl)cccc1Cl	inactive	–
CCN(CC)c1nc(C)cc(OP(=S)(OC)OC)n1	inactive	–
O=C(O)c1c(Cl)ccc2cc(Cl)cnc12	inactive	–
CCN(CC)C(=O)C(C)Oc1cccc2ccccc12 (stereo not given)	inactive	–
O=P(O)(O)CCCl	inactive	–
Cc1cc(C)nc(Nc2ccccc2)n1	inactive	–
CCCN(CC)CC1COC2(CCC(C(C)(C)C)CC2)O1 (stereo not given)	inactive	–
COC(=O)N(C(=O)N1CO[C@@]2(C(=O)OC)Cc3cc(Cl)ccc3C2=N1)c1ccc(OC(F)(F)F)cc1	inactive	–
CNC(=O)Oc1cccc2ccccc12	inactive	–
O=c1n(Cl)c(=O)n(Cl)c(=O)n1Cl	inactive	–
Clc1cccc(C(Cl)(Cl)Cl)n1	inactive	–
Cc1ccc(N=CN(C)C=Nc2ccc(C)cc2C)c(C)c1	inactive	–
COP(=S)(OC)Oc1ccc([N+](=O)[O-])c(C)c1	inactive	–
COCc1cnc(C2=NC(C)(C(C)C)C(=O)N2)c(C(=O)O)c1 (stereo not given)	inactive	–
CCSC(=O)N1CCCCCC1	inactive	–
Cc1cnc(C2=NC(C)(C(C)C)C(=O)N2)c(C(=O)O)c1 (stereo not given)	inactive	–
COc1ccc(-c2ccccc2)cc1NNC(=O)OC(C)C	inactive	–

Source: PubChem BioAssay (EPA / NIEHS)
